PubChem BioAssay AID1117319 (Southern Research Institute, 2015)
Where “and” joins values, the source holds several entries; their conditions need not be identical. Equal entries are not always repeated. Out of some 260,000 compounds screened, about 1,500 (0.58%) were called active. About 5% were inconclusive and are not listed.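 How the source made its calls: active means inhibition above a set limit at one or more doses, reproduced on every date tested; inconclusive means results disagree between test dates, or hit never tested in dose response; inactive means the rest.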 The list is a sample of the results. Potency and affinity values are given separately.

Target: Virion infectivity factor (Human immunodeficiency virus type 1 group M subtype B (isolate BH10)) + Virion infectivity factor (Human immunodeficiency virus type 1 group M subtype B (isolate BRU/LAI)) + Virion infectivity factor (Human immunodeficiency virus type 1 group M subtype B (isolate PCV12)) + Virion infectivity factor (Human immunodeficiency virus type 1 group M subtype B (isolate HXB2)) + DNA dC->dU-editing enzyme APOBEC-3G (Homo sapiens) (UniProt P69720+P69721+P69722+P69723+Q9HC16)
Test: HIV-1 Vif–A3G interaction blockers – biochemical, TR-FRET, GST-Vif 1-94, biotin-A3G peptide, dose response retest, primary screen (AID 1117319);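 further: Vif residues 1-94 fused to GST binding biotinylated APOBEC3G peptide 110-148; 0% = full assay without inhibitor and 100% = GST in place of GST-Vif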
Settings: TR-FRET GST-Vif / biotin-A3G peptide binding; hits give high values

inhibition, inactive:
CCN(CC)c1ccc(/C=N/NS(=O)(=O)c2ccc(CNC(C)=O)cc2)cc1 -3.65%
COc1cccc(OCc2cc(/C=N/NC(=O)c3ccn[nH]3)ccc2OC)c1 0.65%
COC(=O)C1=C(N)N(c2ccc(F)cc2)C2=C(C(=O)CCC2)C1c1ccc2c(c1)OCO2 (stereo unspecified) -32.1%
Cn1c(SCCOc2ccc(Cl)cc2)nnc1-c1ccncc1 3.6%
Cn1c(SCCOc2ccc(F)cc2)nnc1-c1ccncc1 -1.32%
CCOc1ccc(C(=O)NCC2CCCO2)cc1OCC (stereo unspecified) 1.97%
CCOc1ccccc1NC(=S)NCC1CCCO1 (stereo unspecified) -2.09%
CC(=O)c1c(C)[nH]c(C(=O)NCc2ccc(F)cc2)c1C -3.52%
NC(=O)NC(=O)COC(=O)c1ccc(Cl)c(S(=O)(=O)N(Cc2ccccc2)c2ccc(Cl)cc2)c1 -3.29%
Cc1cccc(Nc2nc(-c3cccs3)cs2)n1 8.51%
CCNc1c(C(=O)O)ccc2c1C(=O)c1ccccc1C2=O 32.2%
O=C(O)c1ccc2c(c1Nc1ccccc1)C(=O)c1ccccc1C2=O -2.59%
COc1ccc(C(=O)NC2CC2)cc1OC1CCN(Cc2ccccc2F)CC1 -1.16%
Nc1nnnn1/N=C/c1cccc(O)c1 9.19%
O=C(CSc1nc(O)c(C2CCCCC2)c(=O)[nH]1)NCC1CCCO1 (stereo unspecified) 14.4%
Cc1ccc(CNC(=O)C2CC(=O)N(c3ccc(OCC(=O)N4CCCC4)cc3)C2)cc1 (stereo unspecified) -0.42%
O=C(c1ccc(Cl)cc1)c1cnc(-c2ccccc2)s1 -2.61%
Cc1ccc(C=C2C=C(c3ccccc3)OC2=O)cc1 6.6%
O=C1OC(c2ccc(F)cc2)=C/C1=C\c1ccc(O)cc1 -0.55%
C=CCN(C(=O)Nc1ccc(OC)cc1)c1nnc(-c2ccncc2)s1 -4.12%
CC(=O)Nc1cc(C)nn1-c1nc2ccccc2s1 -19.4%
Cc1cc(NC(=O)CCl)n(-c2nc3ccccc3s2)n1 -1.34%
O=C1CSC(c2ccc(Cl)cc2)N1c1cccnc1 (stereo unspecified) 3.17%
CCOC(=O)C1CCN(c2ncnc3c2cnn3-c2ccc(Cl)cc2)CC1 -26.4%
CCOC(=O)C1CCCN(c2ncnc3c2cnn3-c2ccc(OC)cc2)C1 (stereo unspecified) -2.45%
O=C(CCSc1ccc(Cl)cc1)c1ccco1 2.25%
O=C(CSc1ccc(Cl)cc1)NNC(=O)c1ccco1 2.28%
COc1ccc(NS(=O)(=O)c2cc(Cl)ccc2Cl)cc1S(=O)(=O)N1CCCCC1 10.3%
COc1ccc(NS(=O)(=O)c2cccc(Cl)c2)cc1S(=O)(=O)N1CCCCC1 2.26%
Nc1nc(Cn2nnc(-c3ccccc3F)n2)nc(N2CCOCC2)n1 -5.97%
COc1ccc(N=CC2=C(O)CCCC2=O)cc1 72.2%
CC1(C)CC(=O)C(C=Nc2ccc(O)cc2)=C(O)C1 21.5%
COC(=O)c1cccc(COC(=O)c2ccc(N(C)C)cc2)c1 -1.93%
CC1CCCCN1C(=O)CSc1nc2ccccc2[nH]1 (stereo unspecified) -5.81%
Cc1cccc(N/N=C/c2ccccc2O)c1 0.12%
COc1ccc(O)c(/C=N/NC(=S)Nc2cccc(S(=O)(=O)N(C)C)c2)c1 12.6%
CN(C)S(=O)(=O)c1cccc(NC(=S)N/N=C/c2cc(Br)ccc2O)c1 9.46%
CCn1c(C)nc2cc(C(=O)N/N=C/c3ccccc3C)ccc21 -5.98%
CCOc1ccccc1/C=N/NC(=O)c1cccc(S(=O)(=O)N(CC)CC)c1 -6.17%
CCn1c(C)nc2cc(C(=O)N/N=C/c3ccccc3)ccc21 4.16%
Cc1cccc(N/N=C/c2ccncc2)c1 4.59%
CCN(CC)S(=O)(=O)c1cccc(C(=O)N/N=C/c2cc(OC)c(O)c(OC)c2)c1 1.27%
CS/C(=N\S(=O)(=O)c1ccc(N)cc1)NS(=O)(=O)c1cccs1 4.67%
O=C(Nc1nnc(CCc2ccccc2)s1)c1ccco1 -2.33%
CSc1nnc(-c2cccc(C)c2)n1N -5.45%
CCOCCCn1c(=NC(=O)c2ccco2)c(C(=O)OCC)cc2c(=O)n3cccc(C)c3nc21 8.51%
O=C(NCc1ccccc1)C1=C[C@H](C2CC2)C[C@H](OCCCCO)O1 -0.51%
CC1=C(C(=O)OCC2CCCO2)C(c2ccc(O)cc2)NC(=O)N1 (stereo unspecified) 10.8%
CCN(C(=O)c1cc2ccccc2o1)C12CC3CC(CC(C3)C1)C2 -6.34%
CN(C)c1ccc(/C=C(/NC(=O)c2ccccc2)C(=O)N/N=C/c2ccc([N+](=O)[O-])c(O)c2)cc1 15.2% and -3.76%
O=C(N/N=C/c1ccc(Br)o1)/C(=C/c1ccc([N+](=O)[O-])cc1)NC(=O)c1ccccc1 12.1%
Cc1cc(=O)oc2cc(OCC(=O)OCC(=O)Nc3ccc4ccccc4c3)ccc12 -10.1%
Cn1nnnc1SCC(=O)N1c2ccccc2CCc2ccccc21 3.78%
O=C(O)c1sc(C(=O)O)c(-c2ccccc2)c1-c1ccccc1 2.28%
CC(C)(Oc1ccc(-c2ccco2)cc1)C(=O)O 3.13%
O=S(=O)(c1ccccc1)N1N=C(c2ccc(Cl)cc2)CC1c1ccco1 (stereo unspecified) 4.42%
O=C(/C=C/c1ccccc1)Nn1cnnc1 -6.05%
NC(=O)Cc1ccc(C(=O)c2ccc(F)cc2)s1 -4.28%
CCOc1ccccc1C(=O)NCC(=O)NCCc1ccc(S(N)(=O)=O)cc1 0.59%
Cc1ccccc1OCCC(=O)OCC(=O)NCCc1ccc(S(N)(=O)=O)cc1 -1.77%
COc1ccccc1C(=O)Nc1cccc(NC(C)=O)c1 12.4%
Oc1ccc2oc3c(c2c1C=NCc1ccncc1)CCCC3 24.2%
Cc1ccc(S(=O)(=O)N(C(=O)c2ccncc2)c2ccc3oc4c(c3c2)CCCC4)cc1[N+](=O)[O-] -4.21%
CCOc1ccccc1C(=O)N[C@H](C(=O)Nc1ccc(OC)c(S(=O)(=O)N2CCOCC2)c1)C(C)C -13.1%
O=C1OCCC1Sc1nnc(-c2cccnc2)n1-c1ccccc1F (stereo unspecified) 5.98%
CCOC(=O)N1CCN(Cc2nnc(-c3cccc(Br)c3)o2)CC1 -4.74%
Cc1ccc2nc(N3CCN(C)CC3)c(C#N)cc2c1 1.03%
Cc1ccc2cc(C#N)c(N3CCN(C)CC3)nc2c1 3.3%
Cn1c(N)c(C(=O)COC(=O)/C=C/c2ccccc2F)c(=O)n(C)c1=O 0.83%
COc1cccc(C(C)=NNc2ccc([N+](=O)[O-])cc2[N+](=O)[O-])c1OC 0.32%
C/C(=N\NC(=O)c1ccc([N+](=O)[O-])cc1)c1cc2ccccc2oc1=O 13.4%
Cc1cc(N/N=C/c2cccc(F)c2)nc(NCc2ccccc2)n1 4.51%
Nc1cc(=O)nc(SCC(=O)NC2CCCCC2)n1-c1ccccc1 -0.99%
Cc1cccc(-n2c(N)cc(=O)nc2SC(C)C(=O)NC2CCCCC2)c1 (stereo unspecified) -1.72%
O=[N+]([O-])c1ccc(O)c(C2=NNC(c3ccccc3F)C2)c1 (stereo unspecified) 13.2%
O=C(N/N=C/c1cc2c(cc1Br)OCO2)c1ccccn1 7.07%
O=C(O)c1ccc(S(=O)(=O)N2CCCCCCC2)cc1 1.86%
O=C(O)c1ccc(S(=O)(=O)N2CCCCCC2)cc1 1.58%
CC(C)(C)c1cc(NC(=O)COC(=O)C2CC2)n(-c2ccccc2)n1 -5.93%
COc1cc(OC)nc(NC(=O)CN2CCN(c3ccc(F)cc3)CC2)n1 4.2%
CC1=C(C(=O)OC(C)C)C(c2cccs2)C(C(=O)OC(C)C)=C(C)N1 -3.55%
CC(=O)C1=C(C)NC(=O)NC1c1cccs1 (stereo unspecified) 7.19%
COC(=O)c1ccc2c(=O)n(CC3CCCO3)c(SCC(=O)Nc3ccc(OC)cc3OC)nc2c1 (stereo unspecified) -7.78%
COc1ccc(C(=O)NC2CC3CCCC(C2)N3CC(C)C)cc1OC (stereo unspecified) -7.52%
CCCN1C2CCCC1CC(NC(=O)c1cc(OC)c(OC)c(OC)c1)C2 (stereo unspecified) 9.1%
Cc1noc(C)c1CSc1ncnc2sc3c(c12)CCC3 -4.14%
COc1ccc(/C(N)=N/OC(=O)c2ccco2)cc1 -1.36%
CCN1C(=O)c2ccccc2S(=O)c2ccc(C(=O)N3CCN(C(=O)c4ccco4)CC3)cc21 (stereo unspecified) 1.84%
O=C1c2ccccc2-c2c1cccc2C(=O)N1CCN(C(=O)c2ccco2)CC1 18.7%
CCOC(=O)c1c(/N=C/c2cccc([N+](=O)[O-])c2O)sc2c1CCC2 27%
CCCCn1cnc2c(SCc3ccc(Br)cc3)nc(N)nc21 -11.3%
CC(CC(C)C(=O)Nc1ccccc1C(C)(C)C)C(=O)O (stereo unspecified) 5.47%
CC(CN(C(N)=O)c1ccccc1O)C(=O)O (stereo unspecified) 17.1%
CCC1CCCCN1C(=O)COc1cc(=O)n(C)c2ccccc12 (stereo unspecified) 1.25%
O=C1c2cccc(NCCNCCO)c2C(=O)c2cccc(NCCNCCO)c21 -16.1%
O=C1c2cccc(O)c2C(=O)c2c(O)cccc21 23.8%
